This is an account of results in the supplement of paper PMC7156485.

Values joined by “and” are separate entries in the source; they are usually repeats but may differ in a detail not shown here. Equal values may be shown once. A number with no mark means an inactive call.
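Further: TDF is a line of transformed human dermal fibroblasts of mesenchymal origin.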

In the test the test system is HCC1569. Description: H1.0 immunofluorescence intensity relative to DMSO (% of DMSO); higher = stronger H1.0 induction, active = 140 or more. As to conditions: concentration: 10 µM; 24 h. Put shortly: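 HCC1569 and TDF cells were seeded at 800 per well in 384-well plates in RPMI with 10% FBS and treated with compounds at 10 µM for 24 h at 37 °C, in triplicate. After fixation in 3.7% formaldehyde, cells were stained with a rabbit anti-H1.0 antibody, an AlexaFluor 647 secondary and DAPI, and six fields per well were imaged at ×10. H1.0 nuclear intensity or cell number is given as percent of the plate control, using the median of replicates, with HCC1569 values smoothed for positional effects.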
For the compound `COc1cc2c3cc1Oc1c(OC)c(OC)cc4c1C(Cc1ccc(O)c(c1)Oc1ccc(cc1)CC3N(C)CC2)N(C)CC4.Cl.Cl` (stereo not given), the H1.0 immunofluorescence intensity was 109.

With `CCOC(=O)c1ncn2c1CN(C)C(=O)c1cc(F)ccc1-2` [Flumazenil], the H1.0 immunofluorescence intensity is 93.6.

With `CC1CCC2(C(=O)O)CCC3(C)C(=CCC4C5(C)CCC(O)C(C)(C)C5CCC43C)C2C1C` (stereo not given) [Ursolic acid], the H1.0 immunofluorescence intensity was 93.7.

In the case of `CCCCCC(O)C=CC=CC=CC(O)CC=CCCCC(=O)O` (stereo not given), the H1.0 immunofluorescence intensity was 107.

Turning to `Nc1nc(Cl)nc2c1ncn2C1OC(CO)C(O)C1O` (stereo not given) [2-Chloroadenosine], the H1.0 immunofluorescence intensity is 89.

Take `Clc1ccc(CON=C(Cn2ccnc2)c2ccc(Cl)cc2Cl)c(Cl)c1` [Oxiconazole]: the H1.0 immunofluorescence intensity was 113.

For `Cc1nc2sccn2c(=O)c1CCN1CCC(=C(c2ccc(F)cc2)c2ccc(F)cc2)CC1` [Ritanserin], the H1.0 immunofluorescence intensity is 105.

For the compound `CCCCCC=CCC(O)C=CC=CC=CC(O)CCCC(=O)O` (stereo not given) [Leukotriene B4], the H1.0 immunofluorescence intensity is 102.

As for `O=C(O)c1cn(C2CC2)c2cc(N3C[C@@H]4C[C@H]3CN4)c(F)cc2c1=O`, the H1.0 immunofluorescence intensity was 102.

With `Nc1ncnc2c1ncn2C1OC(CO)C(O)C1O` (stereo not given) [Adenosine], the H1.0 immunofluorescence intensity was 93.6.

For the compound `C[N+]1(C)CCCC1C(=O)[O-].Cl` (stereo not given), the H1.0 immunofluorescence intensity is 109.

As for `O=C1CCc2cc(OCCCCc3nnnn3C3CCCCC3)ccc2N1` [Cilostazol], the H1.0 immunofluorescence intensity is 97.

As for `CCN(CC)CCCC(C)Nc1ccnc2cc(Cl)ccc12` (stereo not given) [Chloroquine], the H1.0 immunofluorescence intensity is 93.6.

In the case of `O=C1c2c(O)cc(O)cc2OC(c2ccc(O)c(O)c2)C1O` (single isomer, unassigned; (+)) [(+)-Taxifolin], the H1.0 immunofluorescence intensity is 102.

As for `Cc1ccc(-c2n[nH]c3c2C(c2cccc(O)c2)N(c2ccc(C(=O)O)cc2)C3=O)cc1` (stereo not given), the H1.0 immunofluorescence intensity is 116.

Take `Cn1cnc2c(F)c(Nc3ccc(Br)cc3Cl)c(C(=O)NOCCO)cc21`: the H1.0 immunofluorescence intensity was 98.8.

As to `NCC1CCC(C(=O)O)CC1` (stereo not given) [Tranexamic acid], the H1.0 immunofluorescence intensity was 111.

Take `CCN1CCCC1CNC(=O)c1c(O)c(Cl)cc(Cl)c1OC.O=C(O)C(O)C(O)C(=O)O` [S(+)-Raclopride L-tartrate]: the H1.0 immunofluorescence intensity was 99.9.

In the case of `NC(=O)C(=O)[O-].[Na+]` [Sodium Oxamate], the H1.0 immunofluorescence intensity is 93.5.

With `CCCCCCC=CCCCCCCCC(=O)O` [9(Z)-Hexadecenoic acid], the H1.0 immunofluorescence intensity was 101.

Take `CS(=O)(=O)CCNCc1nc(-c2ccc3ncnc(Nc4ccc(OCc5cccc(F)c5)c(Cl)c4)c3c2)cs1.Cl.Cl`: the H1.0 immunofluorescence intensity is 136.

As to `CCCCCCCCCCCCCCCCCC(=O)OC(CC(=O)O)C[N+](C)(C)C.[Cl-]` (racemic) [DL-Stearoylcarnitine chloride], the H1.0 immunofluorescence intensity was 114.

Consider `CCC=CCC=CCC=CCC=CCCCCC(=O)O.[Na]` [6(Z), 9(Z), 12(Z), 15(Z)-Octadecatetraenoic acid], for which the H1.0 immunofluorescence intensity was 102.

With `CN(C)CCCOc1nn(Cc2ccccc2)c2ccccc12` [Benzydamine], the H1.0 immunofluorescence intensity is 103.

For `CS(=O)(=O)c1ccc(-c2cc(Br)sc2-c2ccc(F)cc2)cc1`, the H1.0 immunofluorescence intensity is 95.6.

As for `CCCCCCCCCCCC=CCC=CCCCC(=O)O` [5(Z), 8(Z)-Eicosadienoic acid], the H1.0 immunofluorescence intensity is 99.3.

Turning to `Cl.Cl.NCCC(=O)NCCc1cnc[nH]1` [Carcinine dihydrochloride], the H1.0 immunofluorescence intensity was 88.5.

`COc1ccc2c(c1OC)N=C(NC(=O)c1cccnc1)N1CCN=C21`: the H1.0 immunofluorescence intensity is 101.

Regarding `CSC(=N)N.CSC(=N)N.O=S(=O)(O)O` [S-Methylisothiourea hemisulfate], the H1.0 immunofluorescence intensity is 96.7.

As to `Nc1ncnc2n[nH]c(Nc3ccc(F)cc3)c12` [MNK1 Inhibitor], the H1.0 immunofluorescence intensity is 140.

For the compound `COc1cccc(-c2cc(=O)c3ccccc3o2)c1N`, the H1.0 immunofluorescence intensity was 106 and 104.

Turning to `COc1ccc(CC(=O)NC(N=C(NC#N)Nc2cccc3ncccc23)C(C)(C)C)cc1OC` (stereo not given), the H1.0 immunofluorescence intensity was 96.8.

On to `CCCCCCCCCCCCCCCC(=O)C(F)(F)F`, for which the H1.0 immunofluorescence intensity is 94.4.

`Cn1cc(C2=C(c3cn(CCCSC(=N)N)c4ccccc34)C(=O)NC2=O)c2ccccc21`: the H1.0 immunofluorescence intensity was 238 (active).

Turning to `CC1=CC(=O)c2ccccc2C1=O` [Menadione], the H1.0 immunofluorescence intensity is 91.9.

As to `Cc1ccc(C)c(OCCCC(C)(C)C(=O)O)c1` [Gemfibrozil], the H1.0 immunofluorescence intensity was 115.

On to `Cc1ccccc1C(OCCN(C)C)c1ccccc1.Cl` (stereo not given) [Orphenadrine hydrochloride], for which the H1.0 immunofluorescence intensity was 97.

On to `CCOC(=O)C1=C(C)NC(=S)NC1c1cccc(O)c1` (stereo not given) [Monastrol], for which the H1.0 immunofluorescence intensity was 97.1.

Turning to `NC(=O)c1ccc(-c2nc(-c3ccc4c(c3)OCCO4)c(-c3ccccn3)[nH]2)cc1`, the H1.0 immunofluorescence intensity is 122.

On to `NC(=O)N1C(=O)/C(=C(\O)c2cccs2)c2cc(Cl)ccc21`, for which the H1.0 immunofluorescence intensity is 106.
